DUSP3 inh = inhibitors of human VHR1 phosphatase (DUSP3) | recombinant VHR phosphatase, colorimetric substrate read-out | inhibition, % at 20 µM | hit rate 0.7% among 50,000 | AID 1992; in the data active means inhibition above about 60%
Target sequence (P51452 whole entry, looked up): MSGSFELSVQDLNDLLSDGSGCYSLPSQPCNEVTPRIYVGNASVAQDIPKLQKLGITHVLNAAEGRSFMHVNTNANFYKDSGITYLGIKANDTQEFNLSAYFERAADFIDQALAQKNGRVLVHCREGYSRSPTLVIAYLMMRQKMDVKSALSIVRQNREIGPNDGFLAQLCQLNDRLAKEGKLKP
Numbers without * were called inactive; + = active, no number. The sample as a whole holds a higher share of hits than the screen did.

SMILES | DUSP3 inh
Cc1ccc(S(=O)(=O)/N=C2\C=C(Sc3ncn[nH]3)C(=O)c3ccccc32)cc1 | 64*
COCCCNc1ccc2c3c(nc(=O)n2C)-c2ccccc2C(=O)c13 | 1
O=C(Oc1ccc(/C=N/O)cc1)c1ccc(Br)cc1 | 104*
N#C/C(=C\c1cccc(OCc2ccccc2)c1)C(N)=O | -28
CN1C(=O)/C(=C2\SC(=S)N(c3cccc(Cl)c3)C2=O)c2ccccc21 | -11
COc1ccccc1N1CCN(/N=C\c2cccc(OC)c2O)CC1 | 1
CC1=C(C(=O)OCc2ccccc2)C(c2ccccc2OC(C)C)CC(=O)N1 (centres undefined) | 0
Cc1nc(N/N=C/c2ccc(N(C)C)cc2)cc(-c2ccccc2)n1 | -24
C1CCC2CNCCN2CC1 (centres undefined) | -11
CSc1ccc(C2NC(=O)c3ccccc3N2)cc1 (centres undefined) | 14
CCOC(=O)c1sc(NC(=O)c2ccc(C)c([N+](=O)[O-])c2)c(C(=O)OCC)c1C | -19
O=C(Nc1c(Cl)cccc1Cl)C1C2CC/C=C\CC/C=C/CCC21 (centres undefined) | 112*
COc1cc(/C=C2\SC(=O)N(c3ccccc3)C2=O)ccc1O | -22
O=C(Nc1cccc2ccccc12)C1C2C3CCC(C3)C12 (centres undefined) | 79*
CNc1ccc(SC(F)(F)F)cc1C(=O)c1ccccc1 | -9
CCOc1ccc(NC(=O)c2ccccc2NC(=O)c2ccc(C)cc2)cc1 | -10
COc1ccc(CNC(=O)C(=O)Nc2ccc(Cl)c(C(F)(F)F)c2)cc1 | 3
COc1cc(C2CC(=O)Nc3c2cc(Br)c2ccccc32)cc(OC)c1OC (centres undefined) | 4
COc1ccc(S(=O)(=O)N(CCc2ccccc2)CC(=O)Nc2ccc(F)cc2)cc1OC | -8
O=[N+]([O-])c1ccc(-c2ccc(C(=S)N3CCCCC3)o2)cc1 | -23
O=C(O)C(NC(=O)c1ccccc1)=C1CCCCC1 | 9
COc1cc(C(=O)O)c(-n2c(C)ccc2C)cc1OC | 12
CC1=C(C)CC2C(=O)N(c3ccc(-c4ccc([N+](=O)[O-])cc4)cc3)C(=O)C2C1 (centres undefined) | -16
CC(C)c1ccc(N2C(=O)NC(=O)/C(=C/c3ccc(Br)o3)C2=O)cc1 | 82*
Clc1ccc(OCCn2ccnc2)cc1 | 2
SMILES | DUSP3 inh
c1ccc2c(CNC34CC5CC(CC(C5)C3)C4)c[nH]c2c1 | +
COc1cccc(OCCOc2ccc(/C=N/n3cnnc3)cc2OC)c1 | 116*
O=C(O)CCN1C(=O)/C(=C/c2cccc3ccccc23)SC1=S | 6
C=CCN1C(=O)/C(=C\c2cccc(OS(=O)(=O)c3ccc(C)cc3)c2)SC1=S | -10
Cc1cccc(NC(=O)C2C(c3ccccc3)C2(Cl)Cl)c1C (centres undefined) | -11
O=C1NC(=S)N(c2ccc(F)cc2)C(=O)/C1=C/c1ccc(Br)o1 | 94*
CN1CCC(=NNC(=O)c2cc3ccccc3cc2O)CC1 | 94*
COc1ccc(N=Cc2c(O)n(-c3ccccc3Cl)c(=O)[nH]c2=O)cc1 | -5
O=[N+]([O-])c1ccc(-c2ccc(C(=S)N3CCOCC3)o2)cc1 | 2
O=C1CC(c2ccccc2F)c2cc(Br)c3ccccc3c2N1 (centres undefined) | -4
CC1CCN(c2ccc(/C=N/N=C3\NC(=O)CS3)cc2[N+](=O)[O-])CC1 | 1
Cc1ccccc1C(=O)NNC(=S)Nc1ccccc1 | 50
O=C1CC(c2ccc3c(c2)OCO3)CC2=C1C(c1ccc(-c3ccccc3)cc1)Nc1ccccc1N2 (centres undefined) | 115*
CCOc1cc(/C=C/c2[nH]c(=O)[nH]c(=O)c2[N+](=O)[O-])ccc1O | -16
CCOc1ccccc1NC(=O)c1c(NC(=O)c2ccccc2)sc2c1CCC2 | 3
COc1ccc(N2C(=O)NC(=O)/C(=C/c3ccc(-c4cccc(Cl)c4)o3)C2=O)cc1 | 6
O=C(CCNc1ccc(-c2ccccc2)cc1)c1cccs1 | 11
CCN(CC)c1ccc(Nc2nc(-c3sc(N)nc3C)cs2)cc1 | 101*
O=c1c2ccccc2nc(/C=C/c2c[nH]c3ccccc23)n1-c1cccc([N+](=O)[O-])c1 | 4
Cc1ccc(C(=O)Nc2sc3c(c2C(=O)N2CCCCCC2)CCC(C)C3)cc1 (centres undefined) | 3
CC(C)(C)c1ccc(Cn2c(-c3nonc3N)nc3ccccc32)cc1 | 60*
O=C1NC(=S)N(c2cccc(Br)c2)C(=O)/C1=C/c1ccc(Cl)cc1 | 19
CCOC(=O)c1sc(N/N=C/c2cccc(O)c2)nc1C | 97*
CS(=O)(=O)N(CC(=O)Nc1ccccc1)c1ccc(Br)cc1 | 15
Cc1ccc2oc(-c3cc(NC(=O)c4cccs4)ccc3O)nc2c1 | -18
SMILES | DUSP3 inh
Cc1cccc(C)c1NC(=O)CSCC(=O)Nc1ccccc1 | -21
COc1ccc(N2C(=O)NC(=O)/C(=C/c3ccc(I)o3)C2=O)cc1 | 107*
Cc1cccc(N2C(=O)/C(=C/c3ccc(C(C)C)cc3)SC2=S)c1 | 9
O=C(Nc1ccc(I)cc1Cl)c1cccc(OCc2ccccc2)c1 | 2
CCN1CCN(S(=O)(=O)c2cc(Cl)ccc2Cl)CC1 | -22
C=CCN(CC=C)S(=O)(=O)c1ccc(NC(C)=O)cc1 | -3
Cc1cccc(NC(=O)C2C(c3ccccc3)C=CC(c3ccccc3)C2C(=O)O)c1C (centres undefined) | 98*
O=c1nc(/C=C/c2ccc(N3CCOCC3)cc2)cc(C(F)(F)F)[nH]1 | 0
CCOC(=O)c1sc(NC(=O)c2ccccc2C)nc1C | -10
COc1cc(C2NC(=O)NC(C)=C2C(=O)Nc2ccc(C)cc2)ccc1O (centres undefined) | -1
O=C1NC(=S)N(c2ccc(Cl)cc2)C(=O)/C1=C/c1ccc(-c2ccc(C(=O)O)cc2)o1 | 19
O=C1NN(c2ccc(Cl)c(Cl)c2)C(=O)/C1=C/c1cc([N+](=O)[O-])ccc1O | -6
CN1CCC(=NNC(=O)c2cccc([N+](=O)[O-])c2)CC1 | -14
O=C1CC(N2CCC(Cc3ccccc3)CC2)C(=O)N1c1cccc(Cl)c1 (centres undefined) | -22
Cc1ccc(S(=O)(=O)Oc2cccc(/C=C3/SC(=S)N(Cc4ccccc4)C3=O)c2)cc1 | 108*
O=C1NC(=S)N(c2ccc(Br)cc2)C(=O)/C1=C/C=C/c1ccccc1 | 24
Cc1ccc(N=C2NC(=O)/C(=C/c3cccc(O)c3)S2)cc1Cl | 12
O=C(O)C1C(C(=O)Nc2ccccc2)C2C=CC1C21CC1 (centres undefined) | -18
O=C(Nc1ccccc1)c1ccc(CN2CCN(c3ccccc3)CC2)cc1 | -5
